# DT40 TDP1 no CPT = qHTS for Inhibitors of human tyrosyl-DNA phosphodiesterase 1 (TDP1): qHTS in cells in absence of CPT; DT40 Tdp1-/- hTDP1 cells, no CPT, ATP luminescence, 48 h; Potency, µM (top dose mostly 46.2 µM), without a hit: top-dose activity change, negative = growth inhibition, most hits filed as inhibitors; hit rate 15% among 420,000; AID 686978, 2013; also: potency is read from the fitted curve at half-maximal effect; nearly all actives have a fitted effect of over 55% in size
#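 Luminescent ATP content (CellTiter-Glo) served as the growth readout. Knockout chicken DT40 cells expressing human TDP1 were exposed to compounds without camptothecin for a minimum 48 hr at 37 °C.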
# HT1080NT lethal = qHTS for induction of synthetic lethality in tumor cells producing 2HG: qHTS for the HT-1080-NT fibrosarcoma cell line. HT-1080-NT fibrosarcoma viability, CellTiter-Glo ATP luminescence, 48 h. AID 686970, 2013. Potency, µM (top dose mostly 46.1 µM), inactives show at the top dose activity, negative = less viability, usual class: cytotoxic. hit rate 1.6% among 360,000;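 also: NT is the 2HG producing partner of a matched IDH1 knockdown line; potency is read from the fitted curve at half-maximal effect; 0% = DMSO-treated cells and -100% = media-only wells without cells; nearly all actives have a fitted effect of over 55% in size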
#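 Viability of the 2HG-overproducing fibrosarcoma line after 48 hours of compound exposure at 37 degrees C was determined by luminescence with CellTiter-Glo, and concentration-effect curves were then fitted and categorized.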
# IL-1B inflam inh = qHTS for Inhibitors of Inflammasome Signaling: IL-1-beta AlphaLISA Primary Screen; THP-1 LPS/ATP IL-1B secretion, AlphaLISA, 16 h; active compounds read low; activity change, % at 57.5 µM; hit rate 4.7% among 360,000; in the data active = activity change below about -50%; inconclusive = mostly about -30% to -49%
#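 Secreted IL-1B measured by AlphaLISA bead assay after 16 h compound exposure of THP-1 cells; compounds (final up to 57.5 uM) added 1 h before LPS (250 ng/mL) and ATP (1.25 mM) stimulation; lower signal means less secretion.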
# TDP1 cell CPT = qHTS for Inhibitors of human tyrosyl-DNA phosphodiesterase 1 (TDP1): qHTS in cells in presence of CPT | hit rate 12% among 420,000 | chicken DT40 Tdp1-/-;hTDP1 cells + 20 nM CPT, ATP luminescence, 48 h | Potency, µM (titrated, usually from 46.2 µM), without a hit: top-dose activity change, negative = growth inhibition, actives largely listed as inhibitors; also: potency is read from the fitted curve at half-maximal effect; nearly all actives have a fitted effect of over 55% in size
#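 Chicken DT40 Tdp1-/- cells complemented with human TDP1, 400 cells/well, exposed to compounds plus 20 nM camptothecin for at least 48 h at 37 C; viability read as ATP content by CellTiter-Glo luminescence.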
# HT1080 IDH1KD tx = qHTS for induction of synthetic lethality in tumor cells producing 2HG: qHTS for the HT-1080-IDH1KD cell line; HT-1080 IDH1 knockdown viability, ATP luminescence, 48 h; Potency, µM (doses to about 46.1 µM), without a hit: at the top dose activity, negative = toxicity, most hits filed as cytotoxic; hit rate 2% among 360,000; AID 686971, 2013;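 also: potency is read from the fitted curve at half-maximal effect; 0% = DMSO wells and -100% = cell-free medium wells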
#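 CellTiter-Glo luminescence after 48 h compound exposure at 37 degrees C of IDH1-knockdown HT-1080 cells in 5% FBS RPMI. %Activity scaled between DMSO wells and cell-free media wells, with curves fitted and assigned curve classes.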
# * marks the source's active call; other numbers are inactive results; ? = inconclusive; / = no result shown; [ ] = remark or other dose. In the library only some 19% were active in any assay of this set; here they are far more common. Unless noted, calls follow the shape of the dose curve; as a rule, active = well fitted curve in the direction sought with a large enough effect; inconclusive = small, poorly fitted or top-dose-only effect, or another doubt; inactive = no such curve, though single readings can be large; an effect the other way counts as inactive or inconclusive. Unless noted, % is scaled to controls: 0 for no effect and ±100 for the full control effect.
SMILES,DT40 TDP1 no CPT,HT1080NT lethal,IL-1B inflam inh,TDP1 cell CPT,HT1080 IDH1KD tx
CCCCOc1ccc(CNC(=O)CCCN2C(=O)CSc3c2c(C)nn3-c2ccccc2)cc1,13µM*,/,/,18µM*,/
NC(=O)C1(N2CCCCC2)CCN(S(=O)(=O)c2cc(Cl)sc2Cl)CC1,-18%,?,2,-8%,-2%
CCCCCCCCN1C(=O)[C@H](CC(=O)NCCCN2CCCC2=O)C[C@@]2(C(=O)OCC)CCCC=C12,?,-27%,-12,?,-26%
CC(=O)c1ccc(F)c(-c2cc(C)cc3c2OC(CNC(=O)c2cccnc2)C3)c1 (stereo not given),?,/,/,21%[9.04 µM],/
O=C(NCc1ccccc1)c1cccn1-c1nnc(N2CCCC2)s1,?,/,/,-21%,/
Fc1ccc(Nc2c(-c3c[nH]c4ccccc34)nc3ccccn23)cc1,21µM*,/,/,16µM*,/
CCOC(=O)c1c(C)oc2nc(C)nc(NCc3cccc(Cl)c3)c12,21µM*,/,/,?,/
Cc1ccc(C)c(N2CCN(CCCNC(=O)Cn3cc4c(n3)CCC(C)C4)CC2)c1 (stereo not given),15µM*,4%,0,16µM*,1%
Cc1cc(=O)oc2ccc(OCC(=O)N(Cc3ccc(F)cc3)Cc3ccco3)cc12,?,-21%,-62*,23µM*,?
Cc1ccc(C)c(NC(=O)C2(C)CCCN2C(=O)C(C)C)c1 (stereo not given),-5%,11%,25,-19%,?
CCOC(=O)c1cn(Cc2c(C)c(C)c(C)c(C)c2C)nn1,23µM*,-1%,22,16µM*,-3%
O=C(N[C@@H]1CCC(=O)N(CC[C@H](Sc2ccc(Br)cc2)c2ccccc2)CC1)OCc1ccccc1,18µM*,-7%,?,26µM*,-3%
Cc1ccc(C(=O)Nc2cc(C)nn2CCC#N)cc1,-14%,-1%,-10,4%,9%
CCN1C(=O)N/C(=C/c2ccc(C)o2)C1=O,21µM*,17%,0,23µM*,4%
Cc1ccc(-c2nc3cccc(C)n3c2Nc2ccc3c(c2)OCO3)o1,?,/,/,23µM*,/
O=C(Nc1ccc(S(=O)(=O)N2CCCCC2)cc1)C1CCCN(C(=O)c2ccc(Cl)cc2)C1 (stereo not given),21µM*,-8%,2,?,-10%
O=C(Cn1c(=O)oc2ccc(Cl)cc21)Nc1ccon1,-2%,0%,-3,8%,0%
COc1ccc(C(=O)Nc2nc(-c3nnn(-c4ccc(C(C)C)cc4)c3C)ns2)cc1,16µM*,/,/,13µM*,/
COc1ccccc1N1CCN(C(=O)NCc2ccc(Cl)cc2)CC1,?,-12%,-22,-8%,-8%
COc1cccc(CNC(=O)CNC(=S)N(Cc2ccccc2)Cc2ccccc2F)c1,?,-19%,?,?,-12%
CCNC(=O)NC(=O)CSc1nc2ccccc2n1CCOC,-8%,10%,17,-7%,24%
COCCNC(=O)C(C(=O)c1ccc(F)cc1)n1cc(C)ccc1=O (stereo not given),-3%,11%,3,7%,18%
COc1ccc(C2=NC(c3ccccc3)=Nc3ccc(C)cc3N2)cc1,21µM*,/,/,26µM*,/
O=C(Cc1ccc2c(c1)OCO2)NN=Cc1ccc([N+](=O)[O-])o1,12µM*,-12%,-61*,?,-21%
CC(C)(C)OC(=O)n1cc(C(=O)c2ccccc2O)cn1,-17%,7%,6,3%,9%
SMILES,DT40 TDP1 no CPT,HT1080NT lethal,IL-1B inflam inh,TDP1 cell CPT,HT1080 IDH1KD tx
CCOC(=O)N1CCN(S(=O)(=O)N2CCCC(C(=O)NCc3ccc(OC)cc3)C2)CC1 (stereo not given),-20%,14%,23,-21%,14%
COc1ccc(NS(=O)(=O)c2cc(NC(=O)CNC(=O)c3ccc(C)s3)ccc2Cl)cc1,-9%,-27%,56,14%,-20%
CCOCc1c(C(=O)Nc2cc(OCC)c(N3CCOCC3)cc2OCC)oc2ccccc12,?,-2%,27,?,10%
CCc1ccc(CN2CCCC(C(=O)Nc3ccccc3-c3ccc(OC)cc3)C2)o1 (stereo not given),?,-15%,35,?,-27%
COc1ccc(C(=O)NCc2nnc(SCC(=O)c3ccccc3)n2C)cc1OC,-20%,3%,13,-16%,3%
O=C(c1cccs1)N1CCCC(c2nc3c(nnn3Cc3ccccc3Cl)c(=O)[nH]2)C1 (stereo not given),29µM*,-2%,-6,?,-8%
CCc1ccccc1NC(=O)Cn1cc(C(=O)c2ccc(Cl)cc2)c(=O)c2ccc(C)nc21,5%,/,/,1%,/
O=c1c2c([nH]c3ccccc13)CCCCC2,?,?,45,-28%,-5%
CN(C)CCN(C(=O)c1ccc(N2C(=O)CCC2=O)cc1)c1nc2cc3c(cc2s1)OCO3,-22%,12%,-19,-13%,15%
Cc1cc(C)c(/C=C/c2onc(C)c2S(=O)(=O)N2CCC(C(=O)Nc3cccc(C)c3C)CC2)c(C)c1,6.5µM*,/,/,5.2µM*,/
CC(=O)c1csc(-c2cccc(-c3nc4ccc(Cl)cn4c3NC3CCCCC3)c2)c1,?,1%,-22,21µM*,8%
Cc1cccc(-n2ncc3c(NC4CCCC4)ncnc32)c1,-52%,/,/,21µM*,/
O=C(NCCCN1CCOCC1)c1cc(-c2ccc(Br)cc2)on1,-28%,?,-62*,?,-4%
O=C(CCN1C(=O)/C(=C/c2ccccc2)SC1=S)NCCCN1CCOCC1,?,-5%,-59*,?,-4%
O=C1N[C@@H](Cc2ccccc2)COC(=O)[C@@H](Cc2ccc(F)cc2)CC/C=C/C[C@@H]1CC(=O)N(CCO)Cc1ccccc1,?,-20%,-24,?,-10%
C/C(=N\NC(=O)c1ccc(O)cc1)c1cccc(NC(=O)c2ccc(Cl)cc2)c1,12µM*,-19%,-97*,?,-22%
Cc1nc(NC(C)C)c2oc3ccccc3c2n1,13µM*,-10%,?,?,0%
OC1(c2cccnc2)CCN(Cc2ccc3c(c2)CN(Cc2cccc(C(F)(F)F)c2)CCO3)CC1,26µM*,/,/,-22%[9.04 µM],/
Cc1csc2nc(COC(=O)CNC(=O)c3ccc(F)cc3)cc(=O)n12,-1%,/,/,4%,/

# High-throughput results (PubChem)
